# Measurements published in PubChem BioAssay (NCATS).
# Several values for one entry are separate records, joined by “and”; a condition that tells them apart may be missing. Identical values can stand only once. Results filed as inconclusive are left out. Where a call stands in place of a potency, no number is given. Some compounds were tested as several samples or in several runs, with calls that do not always agree. Activity calls are given as the source filed them. Unless noted, the call rests on the fitted dose curve; in most records, active means well fitted curve in the direction sought with a large enough effect; inconclusive means small, poorly fitted or top-dose-only effect, or another doubt; inactive means no such curve, though single readings can be large; an effect the other way counts as inactive or inconclusive.
# Assays:
# [1] = biological target: Cytochrome P450 2D6 (Homo sapiens) (UniProt P10635); test: qHTS Assay for Inhibitors and Substrates of Cytochrome P450 2D6 (AID 891); further: nearly all actives have a fitted effect of over 60% in size; further: potency means the concentration at half of the fitted maximal effect
# Procedure, shortened: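 Luminescent read-out of luciferin formed by 5 nM human CYP2D6 demethylating 30 uM Luciferin-ME EGE (Km level) over 60 min at room temperature after NADPH regeneration addition. Data normalized to full inhibition by 1.43 uM quinidine.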
# [2] = biological target: Phospholipid hydroperoxide glutathione peroxidase GPX4 (Homo sapiens) (UniProt P36969); test: Primary qHTS Assay for Inhibitors of Recombinant Selenoprotein Glutathione Peroxidase 4 (GPX4) (AID 1845192); further: nearly all actives have a fitted effect of over 65% in size; further: potency means the concentration at half of the fitted maximal effect
# Procedure, shortened: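 NADPH consumption followed by fluorescence at 340/450 nm, t=0 and after 15 min at room temperature. Reaction started with cumene hydroperoxide (0.5 mM final) after 30 min compound–GPX4 preincubation; final 200 nM GPX4, 100 nM GR, 1 mM GSH, 0.5 mM NADPH.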
# [3] = biological target: Dual specificity protein kinase CLK4 (Homo sapiens) (UniProt Q9HAZ1); test: qHTS Assay for Inhibitors of CDC-like Kinase 4 (ADP-Glo Assay) (AID 1771); further: nearly all actives have a fitted effect of over 70% in size; further: potency means the concentration at half of the fitted maximal effect
# Procedure, shortened: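 In this ADP-Glo format, 1 uM ATP and 100 uM RS peptide served as substrates for 25 nM Clk4 in Mg2+/EGTA/DTT/Triton buffer; reactions ran 1 hr at room temperature before luminescent ADP quantification.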
# [4] = Cell Viability - SH-SY5Y (AID 544);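 further: cells exposed to compound for 40 hours; nearly all actives have a fitted effect of over 55% in size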
# Procedure, shortened: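 Quantitative HTS in SH-SY5Y neuroblastoma cells, 40 hr treatment at 37 °C, ATP content by luciferase luminescence; AC50 from Hill fits.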
# [5] = biological target: Estrogen receptor (Homo sapiens) (UniProt P03372); test: qHTS assay for small molecule agonists of estrogen receptor alpha signaling (AID 588514; calls by dose curve; further: nearly all actives have a fitted effect of over 70% in size)
# Procedure, shortened: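 Fluorescence from CCF4 cleavage reports ER-alpha-driven beta-lactamase expression in HEK 293 cells treated 18 hrs at 37 C. Data normalized to 17-beta-estradiol (20 nM) and DMSO, fitted to Hill equation.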
# [6] = biological target: Peroxisome proliferator-activated receptor gamma (Homo sapiens) (UniProt P37231); test: qHTS assay for small molecule antagonists of peroxisome proliferator-activated receptor gamma signaling (AID 588537; active means well fitted inhibition curve with a large enough effect in the signal ratio, with a control signal flat, not every such curve was filed as active; the % refers to the signal ratio;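 further: reporter cells co-stimulated with 50 nM rosiglitazone agonist during compound treatment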)
# Procedure, shortened: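 Cell-based beta-lactamase assay; GW9662 served as the antagonist control. Stimulation used rosiglitazone, final 50 nM, 16 h, 37 C.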
# [7] = qHTS assay for small molecule agonists of retinoid X receptor alpha signaling (AID 588544; calls by dose curve); settings: HEK293T RXRa-UAS-bla, beta-lactamase reporter, 18 h; 530 nm emission
# [8] = biological target: Retinoic acid receptor RXR-alpha (Homo sapiens) (UniProt P19793); test: as above
# [9] = qHTS assay for small molecule agonists of the antioxidant response element (ARE) signaling pathway (AID 651741; active means well fitted activation curve with a large enough effect in the signal ratio; the % refers to the signal ratio; further: potency means the concentration at half of the fitted maximal effect)
# Procedure, shortened: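 Agonist activity is measured as ARE-driven beta-lactamase expression in a stable HepG2 reporter line, using 16 h compound treatment at 37 C and a FRET substrate fluorescence readout after 2 h.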
# [10] = biological target: Tumor necrosis factor (Homo sapiens) (UniProt P01375); test: qHTS assay to identify small molecules that stimulate Tumor Necrosis Factor-alpha (TNF-alpha) secretion (AID 651757; active means well fitted curve in the direction sought with a large enough effect in the signal ratio; the % refers to the signal ratio)
# Procedure, shortened: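 Using 3000 THP-1 cells per well, compounds and controls were applied for 17 hrs at 37 C. Detection followed with two labeled anti-TNF-alpha antibodies (cryptate donor, XL665 acceptor) for 3 hr at room temperature, measured by TR-FRET.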
# [11] = qHTS assay for small molecule activators of the human pregnane X receptor (PXR) signaling pathway (AID 720659; call rule not given here)
# [12] = biological target: Bile acid receptor (Homo sapiens) (UniProt Q96RI1); test: qHTS assay for small molecule antagonists of farnesoid X receptor signaling (AID 588526; calls by dose curve)
# Procedure, shortened: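 Beta-lactamase reporter antagonist mode: HEK293T FXR-UAS-bla cells, titrated compound, CDCA stimulation, 16 h 37 C, CCF4 dye 2 h RT. Data normalized to CDCA 50 uM and DMSO; Hill-fit IC50.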
# [13] = biological target: Glucocorticoid receptor (Homo sapiens) (UniProt P04150); test: qHTS assay for small molecule antagonists of glucocorticoid receptor signaling (AID 588533; active means well fitted inhibition curve with a large enough effect in the signal ratio, with a control signal flat, not every such curve was filed as active; the % refers to the signal ratio;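 further: cells stimulated with 2 nM dexamethasone as agonist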)
# Procedure, shortened: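 Antagonist-mode qHTS: compound titrations added to GRE-bla HeLa cells, then dexamethasone 2 nM final; 18 h, 37 C. CCF4 FRET fluorescence normalized to dexamethasone and DMSO; IC50 from Hill fit.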
# [14] = qHTS assay for small molecule antagonists of peroxisome proliferator-activated receptor delta signaling (AID 588535; active means well fitted inhibition curve with a large enough effect in the signal ratio, with a control signal flat, not every such curve was filed as active; the % refers to the signal ratio;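 on max response: cells co-treated with a PPAR-delta agonist as stimulator during compound exposure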); settings: HEK293T PPARd-UAS-bla, beta-lactamase FRET ratio, 18 h; 460 nm channel
# Procedure, shortened: (§1)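 Antagonist-mode qHTS using GeneBLAzer PPAR-delta-UAS-bla HEK293T cells; compound exposure 18 hrs at 37 C over a titration. Ratiometric CCF4 fluorescence at 460/530 nm; concentration-response points fitted to the Hill equation.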
# [15] = biological target: Peroxisome proliferator-activated receptor delta (Homo sapiens) (UniProt Q03181); test: as above
# Procedure, shortened: as §1
# [16] = qHTS assay for small molecule activators of the nuclear factor-kappa B (NF-kB) signaling pathway (AID 651749; active means well fitted activation curve with a large enough effect in the signal ratio; the % refers to the signal ratio; further: series mostly up to about 77 µM); settings: NF-kB-bla ME-180 cells, beta-lactamase FRET ratio, 16 h; stronger effect = higher value
# Procedure, shortened: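 FRET-based beta-lactamase detection in ME-180 cells reports NF-kB response-element-driven transcription following overnight (16 hr) compound treatment.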
# [17] = qHTS assay for small molecule disruptors of the mitochondrial membrane potential - 1 hr assay (AID 651754; calls by dose curve; further: nearly all actives have a fitted effect of over 35% in size)
# Procedure, shortened: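 In this qHTS format, a 1 hr compound treatment of HepG2 cells precedes Mito-MPS staining, and membrane potential is judged from aggregate (red) against monomer (green) fluorescence intensity.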
# [18] = Cell Viability - LYMP2-023 (AID 975);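 further: cellular ATP measured by luciferase luminescence as viability proxy; series mostly up to about 92 µM; cells exposed to compound for 24 hours at 37 °C; nearly all actives have a fitted effect of over 55% in size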
# Procedure, shortened: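 In this qHTS, ATP-based luciferase luminescence (CellTiter-Glo) is quantified in human lymphoblastoid cells after 24 hr compound treatment at 37 C; tetraoctylammonium bromide serves as positive control. Concentration-response curves are Hill-fitted to give AC50.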
# [19] = Cell Viability - LYMP2-006 (AID 978);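 further: series mostly up to about 92 µM; cells exposed to compound for 24 hours; nearly all actives have a fitted effect of over 60% in size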
# Procedure, shortened: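 Concentration-dependent loss of intracellular ATP in a human lymphoblastoid line after 24 hr treatment at 37 C was measured by CellTiter-Glo luminescence, with AC50 values obtained from standard Hill-equation modelling.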
# [20] = Cellular Toxicity (caspase-3) BJ (AID 658);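 further: cells exposed to compound for 16 hours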
# Procedure, shortened: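 Caspase-Glo 3/7 luminescence, read 1 hr after reagent at room temperature, in normal BJ fibroblasts exposed 16 hours at 37 °C. AC50 values from Hill-equation concentration-response, scaled between DMSO basal and 10 uM staurosporine as 100%.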
# Chain of Tumor necrosis factor (Homo sapiens) (P01375 whole entry, looked up): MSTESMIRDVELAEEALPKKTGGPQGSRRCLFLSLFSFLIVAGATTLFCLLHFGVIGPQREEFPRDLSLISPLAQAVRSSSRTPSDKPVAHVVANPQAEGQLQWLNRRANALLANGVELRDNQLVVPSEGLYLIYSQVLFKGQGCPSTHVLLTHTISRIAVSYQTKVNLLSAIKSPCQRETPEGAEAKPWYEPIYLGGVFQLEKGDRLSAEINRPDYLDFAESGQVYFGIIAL
# Chain of Peroxisome proliferator-activated receptor delta (Homo sapiens) (Q03181 whole entry, looked up): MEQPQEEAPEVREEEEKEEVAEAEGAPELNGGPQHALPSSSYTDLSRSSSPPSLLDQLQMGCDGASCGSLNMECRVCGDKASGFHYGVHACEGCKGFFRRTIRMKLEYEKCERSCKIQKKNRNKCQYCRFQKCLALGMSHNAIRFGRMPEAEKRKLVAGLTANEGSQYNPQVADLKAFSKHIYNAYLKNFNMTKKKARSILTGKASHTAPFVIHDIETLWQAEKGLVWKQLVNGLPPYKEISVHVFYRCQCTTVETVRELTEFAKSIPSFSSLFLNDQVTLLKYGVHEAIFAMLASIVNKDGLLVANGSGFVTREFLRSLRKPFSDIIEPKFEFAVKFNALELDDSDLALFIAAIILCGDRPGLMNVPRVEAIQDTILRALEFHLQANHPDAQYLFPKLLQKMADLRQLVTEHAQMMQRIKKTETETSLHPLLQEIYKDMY
# Chain of Retinoic acid receptor RXR-alpha (Homo sapiens) (P19793 whole entry, looked up): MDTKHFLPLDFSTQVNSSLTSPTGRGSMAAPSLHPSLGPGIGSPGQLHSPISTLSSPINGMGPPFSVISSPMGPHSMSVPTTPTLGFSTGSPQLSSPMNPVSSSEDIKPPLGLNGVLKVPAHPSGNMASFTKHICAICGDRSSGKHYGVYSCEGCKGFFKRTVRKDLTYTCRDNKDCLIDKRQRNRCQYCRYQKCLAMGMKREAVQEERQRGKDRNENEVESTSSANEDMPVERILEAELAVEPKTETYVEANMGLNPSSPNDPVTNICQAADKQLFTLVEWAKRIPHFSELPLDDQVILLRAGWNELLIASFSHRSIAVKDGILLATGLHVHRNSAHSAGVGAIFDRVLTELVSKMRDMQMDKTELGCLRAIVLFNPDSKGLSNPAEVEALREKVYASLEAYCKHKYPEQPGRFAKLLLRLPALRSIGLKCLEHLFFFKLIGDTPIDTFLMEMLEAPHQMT
# Chain of Peroxisome proliferator-activated receptor gamma (Homo sapiens) (P37231 whole entry, looked up): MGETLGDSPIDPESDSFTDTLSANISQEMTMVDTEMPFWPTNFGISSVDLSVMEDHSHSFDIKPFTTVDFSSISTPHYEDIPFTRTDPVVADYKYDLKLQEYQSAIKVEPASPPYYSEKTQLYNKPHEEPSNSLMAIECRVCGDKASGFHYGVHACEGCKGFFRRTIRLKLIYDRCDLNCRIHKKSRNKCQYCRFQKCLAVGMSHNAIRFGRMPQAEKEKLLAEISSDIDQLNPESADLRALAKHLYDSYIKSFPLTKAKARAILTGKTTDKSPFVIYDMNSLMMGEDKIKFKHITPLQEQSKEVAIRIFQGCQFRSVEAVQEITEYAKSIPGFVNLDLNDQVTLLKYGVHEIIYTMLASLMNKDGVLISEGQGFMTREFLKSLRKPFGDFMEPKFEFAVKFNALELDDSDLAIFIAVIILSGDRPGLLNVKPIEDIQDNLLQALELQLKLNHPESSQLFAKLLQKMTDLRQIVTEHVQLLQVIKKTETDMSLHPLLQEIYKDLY
# Chain of Bile acid receptor (Homo sapiens) (Q96RI1 whole entry, looked up): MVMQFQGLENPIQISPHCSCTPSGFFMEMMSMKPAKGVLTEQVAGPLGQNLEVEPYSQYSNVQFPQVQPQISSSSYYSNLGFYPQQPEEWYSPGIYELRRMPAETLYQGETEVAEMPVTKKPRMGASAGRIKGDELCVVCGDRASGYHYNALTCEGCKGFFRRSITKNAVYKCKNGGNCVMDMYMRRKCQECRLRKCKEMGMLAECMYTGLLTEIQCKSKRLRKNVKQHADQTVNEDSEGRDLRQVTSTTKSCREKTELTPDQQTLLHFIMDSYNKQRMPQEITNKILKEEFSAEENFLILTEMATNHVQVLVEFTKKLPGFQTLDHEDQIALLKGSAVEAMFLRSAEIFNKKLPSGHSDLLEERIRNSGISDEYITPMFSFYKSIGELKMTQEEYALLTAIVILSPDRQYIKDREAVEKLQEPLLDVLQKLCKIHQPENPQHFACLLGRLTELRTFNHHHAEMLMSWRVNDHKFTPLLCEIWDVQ
# Chain of Estrogen receptor (Homo sapiens) (P03372 whole entry, looked up): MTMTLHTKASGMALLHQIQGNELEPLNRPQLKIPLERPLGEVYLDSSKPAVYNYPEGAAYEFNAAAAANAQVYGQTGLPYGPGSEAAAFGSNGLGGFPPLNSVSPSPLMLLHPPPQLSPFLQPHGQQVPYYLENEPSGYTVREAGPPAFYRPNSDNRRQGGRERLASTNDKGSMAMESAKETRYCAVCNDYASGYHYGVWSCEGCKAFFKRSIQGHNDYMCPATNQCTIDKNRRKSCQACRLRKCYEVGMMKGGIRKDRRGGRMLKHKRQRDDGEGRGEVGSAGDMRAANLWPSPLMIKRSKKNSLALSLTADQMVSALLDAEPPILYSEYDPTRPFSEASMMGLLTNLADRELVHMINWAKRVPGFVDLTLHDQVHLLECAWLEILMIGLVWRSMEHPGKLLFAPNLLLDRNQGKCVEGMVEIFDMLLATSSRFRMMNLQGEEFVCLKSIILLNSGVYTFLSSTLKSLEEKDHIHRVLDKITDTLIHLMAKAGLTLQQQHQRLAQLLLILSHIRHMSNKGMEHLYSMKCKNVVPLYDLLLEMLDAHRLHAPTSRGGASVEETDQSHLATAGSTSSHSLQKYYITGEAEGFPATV
# Chain of Phospholipid hydroperoxide glutathione peroxidase GPX4 (Homo sapiens) (P36969 whole entry, looked up): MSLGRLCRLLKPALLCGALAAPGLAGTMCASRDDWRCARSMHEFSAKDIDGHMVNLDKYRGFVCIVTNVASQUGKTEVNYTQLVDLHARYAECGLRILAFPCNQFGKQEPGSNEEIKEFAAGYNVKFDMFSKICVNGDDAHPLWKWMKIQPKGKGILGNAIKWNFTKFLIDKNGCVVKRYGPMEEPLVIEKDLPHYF
# Chain of Cytochrome P450 2D6 (Homo sapiens) (P10635 whole entry, looked up): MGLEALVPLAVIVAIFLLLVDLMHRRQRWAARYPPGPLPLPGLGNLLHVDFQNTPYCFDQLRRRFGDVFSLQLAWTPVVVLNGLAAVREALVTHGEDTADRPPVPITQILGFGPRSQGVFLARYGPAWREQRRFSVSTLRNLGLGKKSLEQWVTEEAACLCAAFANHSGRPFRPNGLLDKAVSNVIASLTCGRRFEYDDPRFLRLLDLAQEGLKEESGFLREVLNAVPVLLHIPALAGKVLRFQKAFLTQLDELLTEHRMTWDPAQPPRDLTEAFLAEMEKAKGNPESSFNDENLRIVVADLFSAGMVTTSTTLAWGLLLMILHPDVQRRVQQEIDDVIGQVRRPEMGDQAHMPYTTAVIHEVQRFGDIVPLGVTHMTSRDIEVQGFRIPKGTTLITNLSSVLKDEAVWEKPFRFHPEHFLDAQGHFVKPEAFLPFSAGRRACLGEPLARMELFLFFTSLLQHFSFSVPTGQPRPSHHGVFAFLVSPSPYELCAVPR
# Chain of Glucocorticoid receptor (Homo sapiens) (P04150 whole entry, looked up): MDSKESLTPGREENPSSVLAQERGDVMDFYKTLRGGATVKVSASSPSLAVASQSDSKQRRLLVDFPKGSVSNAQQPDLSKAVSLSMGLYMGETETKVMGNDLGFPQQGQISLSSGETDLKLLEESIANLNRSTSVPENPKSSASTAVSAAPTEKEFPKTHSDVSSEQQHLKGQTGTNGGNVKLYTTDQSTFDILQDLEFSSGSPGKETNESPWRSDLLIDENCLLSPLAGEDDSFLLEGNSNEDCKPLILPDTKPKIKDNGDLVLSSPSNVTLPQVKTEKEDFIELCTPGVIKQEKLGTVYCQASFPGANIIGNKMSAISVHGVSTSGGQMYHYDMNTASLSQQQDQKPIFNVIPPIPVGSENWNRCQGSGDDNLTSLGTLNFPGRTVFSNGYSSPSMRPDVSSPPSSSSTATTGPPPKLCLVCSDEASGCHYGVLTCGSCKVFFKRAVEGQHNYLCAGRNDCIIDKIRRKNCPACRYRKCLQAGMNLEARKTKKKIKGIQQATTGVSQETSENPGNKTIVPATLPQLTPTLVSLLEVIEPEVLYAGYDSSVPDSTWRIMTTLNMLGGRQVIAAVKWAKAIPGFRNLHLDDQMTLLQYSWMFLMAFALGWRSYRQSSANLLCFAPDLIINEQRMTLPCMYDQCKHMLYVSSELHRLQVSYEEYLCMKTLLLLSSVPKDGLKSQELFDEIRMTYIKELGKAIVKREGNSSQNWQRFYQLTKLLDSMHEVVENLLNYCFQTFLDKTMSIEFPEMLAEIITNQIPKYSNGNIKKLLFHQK
# Chain of Dual specificity protein kinase CLK4 (Homo sapiens) (Q9HAZ1 whole entry, looked up): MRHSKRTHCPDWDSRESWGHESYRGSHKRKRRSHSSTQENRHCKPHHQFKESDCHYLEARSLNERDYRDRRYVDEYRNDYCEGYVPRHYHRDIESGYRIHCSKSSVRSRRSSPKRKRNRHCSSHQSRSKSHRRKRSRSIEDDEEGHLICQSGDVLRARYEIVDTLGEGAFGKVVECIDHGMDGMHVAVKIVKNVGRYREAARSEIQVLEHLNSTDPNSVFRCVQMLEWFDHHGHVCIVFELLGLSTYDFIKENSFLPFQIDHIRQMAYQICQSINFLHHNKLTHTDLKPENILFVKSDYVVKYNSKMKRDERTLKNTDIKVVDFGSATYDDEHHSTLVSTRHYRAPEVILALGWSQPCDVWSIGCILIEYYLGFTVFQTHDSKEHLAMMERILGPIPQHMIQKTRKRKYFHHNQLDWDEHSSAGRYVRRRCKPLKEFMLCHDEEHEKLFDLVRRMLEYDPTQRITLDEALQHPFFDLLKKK
compound,measurement,setting,value
Cc1cccc(CNc2ncncc2-c2ccccc2C)c1,Potency,[1],3.98 µM (active)
CN(Cc1ccco1)c1nc(-c2ccccc2C(F)(F)F)nc2ccccc12,Potency,[1],7.94 µM (active)
CCCCCC/C=C\CCCCCCCC(=O)O,Potency,[2],14.1 µM (active)
CC(=O)OC1CC2CCC1(C)C2(C)C (stereo unspecified),Potency,[2],inactive
CC1(C)C2CCC1(C)C(O)C2 (stereo unspecified),Potency,[2],inactive
COCCn1c(=O)c(-c2cccs2)nc2cnc(N3CCNCC3)nc21,Potency,[3],inactive
COc1ccc2[nH]cc(CCNc3nc(-c4ccccc4OC)nc4ccccc34)c2c1,Potency,[3],35.5 µM (active)
Cc1ncc(COP(=O)(O)O)c(C)c1O,Potency,[2],inactive
O=C(O)c1ccccc1,Potency,[4],inactive
same,Potency,[5],inactive
same,outcome,[6],inactive
same,max response,[7],-9.66%
same,outcome,[8],inactive
same,Potency,[9],inactive
same,outcome,[10],inactive
same,outcome,[11],inactive
COc1ccccc1CNc1nc(-c2ccoc2)nc2ccccc12,Potency,[3],inactive
COc1ccccc1-c1nc(NC2CC2)c2ccccc2n1,Potency,[3],14.1 µM (active)
CC(C)=CCCC(C)=CCCC(C)=CCCC=C(C)CCC=C(C)CCC=C(C)C,Potency,[2],inactive
C=CC(C)(CCC=C(C)C)OC(C)=O (stereo unspecified),Potency,[5],inactive
same,outcome,[12],inactive
same,Potency,[13],inactive
same,max response,[14],-1.31%
same,Potency,[15],inactive
same,outcome,[6],inactive
same,max response,[7],-5.34%
same,outcome,[8],inactive
same,Potency,[9],inactive
same,activation,[16],-0.624% (inactive)
same,outcome,[11],inactive
Cc1ccccc1-c1nc(Nc2ccncc2)c2ccccc2n1,Potency,[3],25.1 µM (active)
COc1ccc2[nH]cc(CCNc3ncncc3-c3ccccc3C)c2c1,Potency,[1],1.26 µM (active)
same,Potency,[3],28.2 µM (active)
CCCCCCCCCCCCCC(=O)O,Potency,[4],inactive
same,Potency,[5],inactive
same,outcome,[12],inactive
same,Potency,[13],inactive
same,outcome,[6],inactive
same,max response,[7],12.8% and -5.45%
same,outcome,[8],inactive
same,Potency,[9],inactive
same,Potency,[17],inactive
same,outcome,[10],inactive
same,outcome,[11],inactive
COc1cc(/C=C/c2ccccc2)oc(=O)c1,Potency,[18],inactive
same,Potency,[19],inactive
same,Potency,[13],inactive
same,max response,[14],-19.2%
same,Potency,[15],inactive
same,outcome,[6],inactive
same,Potency,[17],inactive
C=C(C)C1CC=C(C)C(O)C1 (stereo unspecified),Potency,[4],inactive
same,outcome,[20],inactive
same,Potency,[19],inactive
same,Potency,[5],inactive
same,Potency,[13],inactive
same,outcome,[6],inactive
same,max response,[7],-1.36%
same,outcome,[8],inactive
same,activation,[16],-0.16% (inactive)
same,Potency,[17],inactive
same,outcome,[10],inactive
same,outcome,[11],inactive
C=CC(=C)CCC=C(C)C,Potency,[4],inactive
same,outcome,[20],inactive
same,Potency,[18],inactive
same,Potency,[19],inactive
same,Potency,[5],inactive
same,Potency,[13],inactive
same,max response,[14],-12.1%
same,Potency,[15],inactive
same,max response,[7],1.9%
same,outcome,[8],inactive
same,Potency,[9],inactive
same,activation,[16],-0.615% (inactive)
same,Potency,[17],inactive
same,outcome,[10],inactive
same,outcome,[11],inactive
CC1=C2[C@H](/C=C(\C)C(=O)O)CC[C@@H](C)[C@H]2CC1,Potency,[4],inactive
same,outcome,[20],inactive
same,outcome,[12],inactive
same,Potency,[13],inactive
same,activation,[16],-1.71% (inactive)
same,outcome,[10],inactive
same,outcome,[11],inactive
COc1ccc(/C=C/c2cc(OC)cc(=O)o2)cc1,outcome,[20],inactive
same,Potency,[18],inactive
same,Potency,[19],inactive
same,Potency,[5],inactive
same,outcome,[12],inactive
same,Potency,[9],1.88 µM (active)
same,activation,[16],1.78% (inactive)
same,Potency,[17],inactive
CN(C)c1ccc(-c2cncnc2NCCc2cnc[nH]2)cc1,Potency,[1],5.01 µM (active)
CCCCCCCC/C=C/CCCCCCCC(=O)O,Potency,[2],11.2 µM (active)
CCCCCCCCCCCC(=O)O,Potency,[4],inactive
same,outcome,[20],inactive
same,Potency,[18],inactive
same,Potency,[19],inactive
same,max response,[14],12.5%
same,Potency,[15],inactive
same,Potency,[9],inactive
same,Potency,[17],inactive
same,outcome,[10],inactive
COc1ccc2[nH]cc(CCNc3ncncc3-c3ccccc3C(F)(F)F)c2c1,Potency,[1],2 µM (active)
O=c1cc(-c2ccc(O)c(O)c2)oc2cc(O[C@@H]3O[C@@H](CO)[C@@H](O)[C@@H](O)[C@H]3O)cc(O)c12,Potency,[1],inactive
CCCCC/C=C/C/C=C/CCCCCCCC(=O)O,Potency,[2],4.47 µM (active)
C=CCc1ccc(OC)c(OC)c1,Potency,[4],inactive
same,Potency,[18],inactive
same,outcome,[12],inactive
same,Potency,[13],inactive
same,max response,[14],10.2% and -6.71%
same,Potency,[15],inactive
same,outcome,[6],inactive
same,max response,[7],-12.6% and 4.43%
same,outcome,[8],inactive
same,Potency,[9],33.5 µM (active) and inactive
same,activation,[16],-0.295% (inactive) and 0.286% (inactive)
same,Potency,[17],inactive
same,outcome,[10],inactive
same,outcome,[11],inactive
